Results published in PubChem BioAssay (NCI).
About 79,000 compounds went through this panel and 15% of them were active in at least one assay; those are over-represented in the sample as a whole. Active and inactive are the calls of the source. Cut-off read from the data, not from the text of the source: active = growth inhibition above about 70%; inactive = the rest.

Experiment: NCI Yeast Anticancer Drug Screen. Data for the sgs1 mgt1 strain (AID 161);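 note: 0% = growth of cultures given vehicle only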
Details: S. cerevisiae sgs1 mgt1 strain, hits give high values
Description: Growth inhibition of yeast strains with defined genetic alterations is measured as a screen for potential anti-cancer activity. Selected strains with alterations in DNA damage repair or cell cycle control were exposed to compounds and growth inhibition was measured relative to vehicle treated controls. The strain used in this assay is sgs1 mgt1

[1] = at 5.0 µM (retest, dose inferred, filed as 0.5)
[2] = at 50.0 µM (retest, dose inferred, filed as 5.0)

Row | Compound | growth inhibition [1] | growth inhibition [2] | growth inhibition (at 50.0 µM)
1 | C[n+]1c(/C=C/c2ccccc2Cl)sc2ccccc21 | 52% (inactive) | 88% (active) | 98.2% (active)
2 | CN(C)CCNc1ccc2nnn3c4ccc(O)cc4c(=O)c1c23 | 12% (inactive) | 23% (inactive) | -6.05% (inactive)
3 | C/C=C/C=N/N(c1nnc(-c2ccccc2)c(-c2ccccc2)n1)S(=O)(=O)c1ccc(C)cc1 | 36% (inactive) | 36% (inactive) | 90.1% (active)
4 | CCOC(=O)C1SC(=S)N(C)C1=O (configuration not stated) | 8% (inactive) | 99% (active) | 99% (active)
5 | CC(=O)N(c1ccccc1)C(C)C | 1% (inactive) | 1% (inactive) | -9.75% (inactive)
6 | Cn1c(=O)nc2n(-c3ccc(Cl)cc3)c3cc(Cl)ccc3nc-2c1=O | 9% (inactive) | 15% (inactive) | 7.8% (inactive)
7 | COc1cc(/C=C2/N=C(c3ccccc3)N(C3=NNC4(C(=O)N3)c3ccccc3-c3ccccc34)NC2=O)ccc1O | 6% (inactive) | 14% (inactive) | 7.55% (inactive)
8 | O=c1[nH]c2cc(Cl)ccc2nc1/C=C(\O)c1ccccn1 | 8% (inactive) | 71% (active) | 74.8% (active)
9 | CC(C)NC(=O)OCc1c2c(n(C)c1COC(=O)NC(C)C)-c1ccccc1CC2 | 13% (inactive) | 97% (active) | 98.4% (active)
10 | [C](#[C][Sn]([c]1ccccc1)([c]1ccccc1)[c]1ccccc1)[Sn]([c]1ccccc1)([c]1ccccc1)[c]1ccccc1 | 99% (active) | 97% (active) | 96.5% (active)
11 | CC[N+](CC)(CC)Cc1ccc(C[N+](CC)(CC)CC)cc1 | 6% (inactive) | -15% (inactive) | -0.8% (inactive)
12 | CCN1/C(=C/C=C/C=C\C=C\c2sc3ccc4ccccc4c3[n+]2CC)Sc2ccc3ccccc3c21 | 25% (inactive) | 75% (active) | 47.6% (inactive)
13 | CC(C)N=Cc1cc(I)cc(I)c1O.CC(C)N=Cc1cc(I)cc(I)c1O.[Co] | 99% (active) | 99% (active) | 97.2% (active)
14 | O=C1CSC(=S)N1c1ccc(I)cc1 | 2% (inactive) | 59% (inactive) | 99.2% (active)
